This passage reports activation factor results from PubChem BioAssay AID1024 (Sanford-Burnham Center for Chemical Genomics, 2008).

The structures appear in SMILES notation. Hit rate of the full screen: of about 96,000 compounds, about 1,400 (1.5%) were called active.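 The calls were made as follows: active = activation factor of 2 or more for CYP2C9 at a 5 µM dose; inactive = the rest.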 Only a selection was taken, and actives are over-represented in it overall.

This assay deals with Cytochrome P450 2C9 (Homo sapiens) (UniProt P11712). Description: enhancers of cytochrome P450 2C9 turnover – biochemical, luminescence, primary screen (AID 1024).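 Also: 0 = sulfaphenazole-blocked wells and 1 = vehicle-only wells.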 The conditions noted are these: recombinant CYP2C9, luciferin-H conversion, at 5 µM, hits give high values, factor 1 = untreated enzyme, 0 = blocked.
Chain of Cytochrome P450 2C9 (Homo sapiens) (P11712 whole entry, looked up): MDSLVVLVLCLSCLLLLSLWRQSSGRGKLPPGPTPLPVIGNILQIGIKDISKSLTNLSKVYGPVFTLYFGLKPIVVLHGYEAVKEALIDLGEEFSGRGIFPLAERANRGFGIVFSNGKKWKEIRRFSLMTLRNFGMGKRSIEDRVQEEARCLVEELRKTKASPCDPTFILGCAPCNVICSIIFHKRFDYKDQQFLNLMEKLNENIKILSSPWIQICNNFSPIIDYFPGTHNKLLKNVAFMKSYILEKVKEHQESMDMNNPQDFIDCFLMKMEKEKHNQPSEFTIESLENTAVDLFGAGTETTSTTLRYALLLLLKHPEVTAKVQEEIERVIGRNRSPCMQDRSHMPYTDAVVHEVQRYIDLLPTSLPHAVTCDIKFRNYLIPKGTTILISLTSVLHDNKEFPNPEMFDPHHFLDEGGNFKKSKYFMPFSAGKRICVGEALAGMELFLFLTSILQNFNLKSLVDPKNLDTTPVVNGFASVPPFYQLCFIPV
On to `Cc1nn(C)c(Oc2ccccc2)c1CCNS(=O)(=O)c1ccc(F)cc1`, for which the activation factor is 0.5 (inactive).

Turning to `Cc1c(C#N)c(NC(=O)c2ccccc2)n(Cc2ccccc2)c1C`, the activation factor was 0.4 (inactive).

For the compound `COc1cccc(NC(=O)c2ccccc2SC)c1`, the activation factor is 1 (inactive).

As to `CCN(CC)C(=O)CSc1nnc(-c2cccc(OC)c2)o1`, the activation factor was 1.6 (inactive).

In the case of `O=C(CCc1ccc(S(=O)(=O)N2CCOCC2)cc1)Nc1ccc2ccccc2c1`, the activation factor was 0.4 (inactive).

Turning to `CC(=O)N/C(=C/c1ccc(Cl)cc1)C(=O)NCCc1c[nH]c2ccccc12`, the activation factor is 2.7 (active).

Regarding `CCN(CC)Cc1csc2ccc(Br)cc12`, the activation factor is 1.1 (inactive).

For the compound `Cc1cc(C)c2c3c(sc2n1)C(c1ccccc1)C(C#N)=C(N)O3` (stereo unspecified), the activation factor is 0.9 (inactive).

With `CC(CC(=O)Nc1cc(C(F)(F)F)ccc1Cl)c1ccccc1` (stereo unspecified), the activation factor was 2.4 (active).

Turning to `COc1ccccc1CNS(=O)(=O)c1ccc(C)cc1`, the activation factor was 2.6 (active).

On to `O=C(NC1CCCCC1)C1c2ccccc2C(=O)N1Cc1ccco1` (stereo unspecified), for which the activation factor was 0.9 (inactive).

For `Cc1cc(NC(=O)Cn2nc(C(F)(F)F)c3c2CCCC3)no1`, the activation factor is 0.9 (inactive).

Turning to `COc1ccc(S(=O)(=O)N2CCCC2)c(C)c1C`, the activation factor was 2.5 (active).

For the compound `CCOc1ccccc1C(=O)NCCCn1ccnc1`, the activation factor was 0.3 (inactive).

Take `Cc1cccc(N(CC(=O)Nc2ccc(-c3nc4ccc(C)cc4s3)cc2)S(C)(=O)=O)c1`: the activation factor is 0.9 (inactive).

`O=C(CSCc1ccccc1)N1CCc2ccccc21`: the activation factor was 1.1 (inactive).

With `O=C(NCc1ccc2c(c1)OCO2)C1CCCN(S(=O)(=O)c2cccs2)C1` (stereo unspecified), the activation factor was 0.1 (inactive).

As to `CSc1nc(-c2ccco2)nn1C(=O)CCc1ccccc1`, the activation factor is 1.1 (inactive).

On to `COc1ccc(/C=C2\CCCC3C2=NN(C(=O)c2scnc2C)C3c2ccc(OC)cc2)cc1` (stereo unspecified), for which the activation factor is 0.2 (inactive).

With `CCOc1cc(C)c(Cl)cc1S(=O)(=O)n1nnc2ccccc21`, the activation factor was 0.6 (inactive).

Take `CCC(C)NC(=O)c1cc(Cl)ccc1OC` (stereo unspecified): the activation factor is 2.7 (active).

As for `N#Cc1ccc(-c2ccc(Cl)cc2)nc1Oc1ccc(F)cc1`, the activation factor is 0.9 (inactive).

`Cc1ccc2nc(SCc3nnc(-c4ccccc4[N+](=O)[O-])o3)c(C#N)cc2c1`: the activation factor is 0.8 (inactive).

For the compound `Cc1ccc(CNC(=O)C2CC(c3ccccc3[N+](=O)[O-])=NO2)o1` (stereo unspecified), the activation factor is 1.2 (inactive).

Consider `COc1ccc(N(CC(=O)N/N=C/c2cccs2)S(=O)(=O)c2ccc(OC)c(OC)c2)cc1`, for which the activation factor is 0.6 (inactive).

`COc1ccc(-c2nc(-c3ccccc3)no2)c(OC)c1`: the activation factor is 1.1 (inactive).

For the compound `Cc1ccc(N2CCN(C3=NC(=O)/C(=C\c4cccs4)S3)CC2)cc1`, the activation factor was 2.3 (active).

With `Cc1nc(C)c(C(=O)Nc2ccc(C)c(F)c2)o1`, the activation factor was 1 (inactive).

As for `CC1CC(C)CN(S(=O)(=O)c2cccc(C(=O)N3C(=O)c4cccc(N)c4C3=O)c2)C1` (stereo unspecified), the activation factor was 0.9 (inactive).

On to `Cc1cccc(C)c1NC(=O)c1ccc(CN2CCc3ccccc3C2)cc1`, for which the activation factor is 1.1 (inactive).

Consider `C=CCNC(=O)c1sc(SC)cc1-c1ccc(Cl)cc1`, for which the activation factor is 0.4 (inactive).

In the case of `COc1ccc(S(=O)(=O)N2CCC(C(=O)N3CCc4ccccc4C3)CC2)cc1OC`, the activation factor is 0.5 (inactive).

As for `COc1ccc(Cl)cc1C(=O)NCC#N`, the activation factor is 1.8 (inactive).

In the case of `O=S(=O)(NCc1ccccn1)c1ccc(F)cc1`, the activation factor is 1 (inactive).

Regarding `CCCc1cc(=O)[nH]c(SCC(=O)c2cc(C)n(CCC)c2C)n1`, the activation factor is 0.9 (inactive).

On to `COc1ccccc1C(=O)Oc1ccc(N2C(=O)CCC2=O)cc1`, for which the activation factor was 2.1 (active).

Consider `COc1ccc(N(CC(=O)N/N=C/c2cccc3c2OCCO3)S(=O)(=O)c2ccc(NC(C)=O)cc2)cc1`, for which the activation factor was 0.2 (inactive).

Consider `CCOc1ccccc1Nc1nnc(SCC(=O)Nc2cc(C)on2)s1`, for which the activation factor was 0.9 (inactive).

`O=C(Nc1ccccc1C(F)(F)F)c1cc(-c2ccc(O)cc2)on1`: the activation factor is 3.3 (active).

Take `O=C(Nc1nnc(C2CC2)s1)c1ccccn1`: the activation factor is 1.3 (inactive).

In the case of `Cc1cc2cc3c(cc2nc1SCC(=O)Nc1c(C)cccc1C)CCC3`, the activation factor was 0.4 (inactive).

For `COc1cccc(C(=O)Nc2ccc(N3CCCC3)cc2)c1`, the activation factor is 0.9 (inactive).

For the compound `CCN1CCN(C(=O)/C=C\C(=O)O)CC1`, the activation factor was 1 (inactive).

In the case of `COc1ccc([N+](=O)[O-])cc1NC(=O)CCc1ccccc1`, the activation factor was 1.7 (inactive).

Turning to `Cc1ccn(C(CC(=O)c2ccc(Br)cc2)C(=O)O)n1` (stereo unspecified), the activation factor was 2.1 (active).

Take `Cc1ccc(C(=O)OC2=CC(=O)CC(C)(C)C2)cc1`: the activation factor was 0.7 (inactive).

Take `COc1ccc(CCNS(=O)(=O)c2ccc(F)cc2)cc1OC`: the activation factor was 0.2 (inactive).

Consider `N#Cc1ccsc1NC(=O)CN1CCCCC1`, for which the activation factor is 1.2 (inactive).

As to `Cc1nc(SCC(=O)N2CC(=O)Nc3ccccc32)c2c(C)c(C)sc2n1`, the activation factor is 0.4 (inactive).

With `O=C(CSCc1ccc([N+](=O)[O-])cc1)NCCSCc1ccccc1`, the activation factor was 0.6 (inactive).

`CCOc1ccccc1NC(=O)CCN1CCN(S(=O)(=O)c2ccc(OC)cc2)CC1`: the activation factor is 0.6 (inactive).

Take `COc1ccc(NC(=O)CN2CCN(S(=O)(=O)c3ccc(F)cc3)CC2)cc1Cl`: the activation factor is 0.8 (inactive).

Take `O=C(NNC(=O)c1cccnc1)Nc1ccccc1`: the activation factor is 1.1 (inactive).

Regarding `COc1ccc(OC)c(/C=N/NC(=O)CSc2nnc(C)n2-c2ccccc2)c1`, the activation factor is 0.8 (inactive).

In the case of `CN=C1S/C(=C\c2ccc(Sc3ccc(Cl)cc3)o2)C(=O)N1C`, the activation factor was 0.7 (inactive).

Turning to `COc1ccc(Cl)cc1NC(=O)c1oc(C)nc1C`, the activation factor is 2.7 (active).

Turning to `COC(=O)c1ccc(NC(=O)c2ccco2)cc1`, the activation factor is 0.8 (inactive).

`c1ccc(COc2ccccc2CNCc2cccnc2)cc1`: the activation factor was 1.1 (inactive).

As to `Cc1cccc(NC(=O)C2CCN(S(=O)(=O)c3cccc4cccnc34)CC2)c1`, the activation factor is 2.8 (active).

Take `O=S(=O)(NCCOc1cccc2cccnc12)c1ccc(F)cc1`: the activation factor was 3.3 (active).

As for `C=CCc1cccc2cc(C(=O)N3CCN(C(=O)OCC)CC3)c(=O)oc12`, the activation factor is 2.1 (active).

Turning to `Cc1nc(Cl)c2oc3ccccc3c2n1`, the activation factor was 0.9 (inactive).

With `O=C(Nc1nccs1)C1CCCN1S(=O)(=O)c1cccc2cccnc12` (stereo unspecified), the activation factor was 0.5 (inactive).

As to `C=CCn1c(COc2ccccc2)nnc1SCC(=O)NCC(=O)OCC`, the activation factor is 1.1 (inactive).

Take `COc1cccc2cc(C(=O)N(C)C)c(=O)oc12`: the activation factor was 2 (active).

On to `Cc1nn(-c2ccccc2)c(Cl)c1C(=O)Nc1ccccc1`, for which the activation factor was 1.5 (inactive).

For `CCN(CC)S(=O)(=O)c1ccc2c3c(cccc13)C(=O)S2`, the activation factor was 1.5 (inactive).

Consider `O=C(CCS(=O)(=O)c1cccc2nsnc12)N1CCN(c2ccccc2F)CC1`, for which the activation factor was 2.4 (active).

Turning to `COc1ccccc1NC(=O)COc1ccc(C(=O)OCC(=O)N(C(C)C)C(C)C)cc1OC`, the activation factor is 0.6 (inactive).

As to `O=C(COc1ccccc1)NCc1ccc2c(c1)OCO2`, the activation factor was 0.7 (inactive).

With `O=C(Nc1ccc(S(=O)(=O)N2CCc3ccccc3C2)cc1)c1ccccc1`, the activation factor is 1 (inactive).

In the case of `CCOC(=O)n1c(SCC(=O)N(CC)CC)nc2ccccc21`, the activation factor is 0.7 (inactive).

For the compound `O=C(COc1ccc(Br)cc1F)NC1CCN(Cc2ccccc2)CC1`, the activation factor is 0.7 (inactive).

`CC(C)CC(=O)Nc1cc(C(F)(F)F)ccc1N1CCOCC1`: the activation factor was 0.9 (inactive).

`COc1ccccc1-c1nnc(SCC(=O)Nc2ccccc2)o1`: the activation factor is 1.6 (inactive).

Consider `O=[N+]([O-])c1ccc(NCCCN2CCOCC2)c(Cl)c1`, for which the activation factor was 0.9 (inactive).

For `COc1ccc(S(=O)(=O)NC(CC(=O)NCc2ccccc2OC)c2ccco2)cc1` (stereo unspecified), the activation factor was 1.4 (inactive).

For `COc1ccc2oc(=O)c(C(=O)O)cc2c1`, the activation factor was 1.1 (inactive).

With `COc1cccc(C(=O)c2cc3ccc(O)cc3oc2=O)c1`, the activation factor was 0.1 (inactive).

Regarding `COc1ccc(-c2csc3nc(-c4ccccc4F)oc(=O)c23)cc1OC`, the activation factor was 1 (inactive).

For `CC(C)(C)NC(=O)NC(=O)COC(=O)CCC1CCCCC1`, the activation factor was 0.9 (inactive).

Consider `Cn1c(=O)cc(OCCCC(=O)N2CCN(Cc3ccc4c(c3)OCO4)CC2)c2ccccc21`, for which the activation factor was 0.9 (inactive).

For `COc1ccccc1Cc1nc(-c2ccc(C)cc2)no1`, the activation factor was 0.9 (inactive).

As to `Cc1ccc(S(=O)(=O)NCCN2CCOCC2)cc1C`, the activation factor was 0.8 (inactive).

Regarding `CCOc1ccc(NC(=O)C2CC(=O)N=C(N)S2)cc1` (stereo unspecified), the activation factor was 1 (inactive).

For `Cn1c(=O)c2c(nc(N3CCCCCC3)n2CC(=O)c2ccc(Br)cc2)n(C)c1=O`, the activation factor is 0.8 (inactive).

As for `O=C(Nc1ccc2c(c1)OCO2)C1CC(c2c(F)cccc2Cl)=NO1` (stereo unspecified), the activation factor was 2.6 (active).

For the compound `O=C(O)C1CC=CCC1C(=O)Nc1ccccc1C(=O)N1CCN(c2ccccc2)CC1` (stereo unspecified), the activation factor was 0.9 (inactive).

As to `CCOC(=O)c1c(NC(=O)c2ccc(N3CCOCC3)c([N+](=O)[O-])c2)sc(C)c1C`, the activation factor is 0.9 (inactive).

With `O=C(NCCCN1CCN(C2CCCCC2)CC1)Nc1ccccc1C(F)(F)F`, the activation factor was 1 (inactive).

`Cc1ccc(S(=O)(=O)N(C)CC(=O)N2CCc3ccccc32)cc1`: the activation factor was 2.3 (active).

Consider `CSc1ccccc1NC(=O)c1cc(C2CC2)on1`, for which the activation factor is 2.4 (active).

Take `CCCCOCCCNC(=O)c1ccccc1OCC`: the activation factor was 2.9 (active).

As to `CS(=O)(=O)N1CCN(C(=O)c2cc3ccccc3oc2=O)CC1`, the activation factor is 1 (inactive).

For `COc1ccc(C2CC(=O)n3c(nc4ccccc43)S2)cc1OC` (stereo unspecified), the activation factor is 0.9 (inactive).

With `Cc1cc(C)nc(NC(=O)Nc2ccccc2C(F)(F)F)n1`, the activation factor is 2.9 (active).

As for `CCOc1ccc(S(=O)(=O)NCC2CCCO2)cc1` (stereo unspecified), the activation factor is 0.9 (inactive).

For `Cc1nn(Cc2ccc(Cl)c(Cl)c2)c(C)c1NC(=O)c1cc(C2CC2)on1`, the activation factor is 0 (inactive).

Turning to `O=C(CN1CCOCC1)Nc1ccccc1`, the activation factor was 0.9 (inactive).

As to `Cc1c(Nc2nc3ccccc3nc2NS(=O)(=O)c2cccs2)c(=O)n(-c2ccccc2)n1C`, the activation factor was 0.5 (inactive).

With `CC(=O)Nc1ccc(S(=O)(=O)N2CCCC2C(=O)O)cc1` (stereo unspecified), the activation factor was 1.1 (inactive).
